Screens from PubChem.
Hits are enriched below; roughly 4% of the tested compounds scored in any of these assays.
TSHR agonist: qHTS Assay for Agonists of the Thyroid Stimulating Hormone Receptor; Thyrotropin receptor (Homo sapiens), P16473; HEK293-CNG-TSHR cells (CNG channel as cAMP sensor), membrane potential dye, cAMP; Potency, µM (series often up to 57.1 µM), hits mostly activators; 73,000 compounds, 0.48% hits; AID 926, 2007; active = well fitted activation curve with a large enough effect in the main read-out, with a control signal flat, not every such curve was filed as active; inconclusive = small, poorly fitted or top-dose-only effect, or a change in a side signal; inactive = no such curve, though single readings can be large or run the other way; reference of the percent scale not stated here;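 also: the control signal comes from parental cells without the receptor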
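cAMP rise detected as CNG-channel membrane depolarization by fluorescent dye (emission 590 nm), 30 min after compound, following 60 min dye loading containing 100 uM RO 20-1724 at room temperature. Cells: TSHR/CNG HEK 293, with parental CNG HEK 293 as control.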
HEK293 cAMP cs: qHTS Assay for Agonists of the Thyroid Stimulating Hormone Receptor: Activators of Intracellular cAMP Concentrations in Parental HEK 293; 73,000 compounds, 2.5% hits; Potency, µM (doses to about 57.1 µM), most hits filed as activators; parental HEK293 CNG cAMP sensor, membrane potential fluorescence; also: nearly all actives have a fitted effect of over 55% in size
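Parental HEK 293 cells stably expressing a modified CNG channel (no TSHR) report cAMP rise as membrane depolarization. Membrane potential dye with 100 uM RO 20-1724 was loaded for 60 min at room temperature, then compound added for 30 min; fluorescence read at 590 nm.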
Caspase-1 inhib: qHTS Assay for Allosteric/Competitive Inhibitors of Caspase-1. P29466. Caspase-1 enzyme, Ac-WEHD-AFC fluorogenic rate. Potency, µM (doses to about 57.5 µM), hits mostly inhibitors. 75,000 compounds, 0.03% hits. AID 900, 2007
Target sequence (P29466 120-297 limits assumed): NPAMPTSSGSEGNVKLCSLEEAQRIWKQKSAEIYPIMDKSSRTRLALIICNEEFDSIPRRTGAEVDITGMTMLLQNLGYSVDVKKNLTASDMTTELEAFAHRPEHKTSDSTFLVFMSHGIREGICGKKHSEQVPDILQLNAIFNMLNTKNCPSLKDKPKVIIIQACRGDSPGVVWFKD
Target sequence (P29466 317-404 limits assumed): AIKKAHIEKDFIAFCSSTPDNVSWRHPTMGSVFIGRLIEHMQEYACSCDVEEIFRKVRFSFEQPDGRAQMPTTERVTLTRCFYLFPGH
Bst PK mod: Pyruvate Kinase; Potency, µM; AID 361, 2006; 51,000 compounds, 1.2% hits; purified pyruvate kinase, luminescence ATP production; ribose 5-phosphate activator present at AC10; in the data active = potency below about 11 µM; inconclusive = mostly about 12 µM to 25 µM;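 the screen sought inhibitors and activators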
GBA mod: Glucocerebrosidase | Lysosomal acid glucosylceramidase (Homo sapiens), P04062 | purified enzyme, resorufin glucoside fluorescence (screen aimed at inhibitors), 20 min | Potency, µM | 48,000 compounds, 1.1% hits | AID 360, 2006; in the data active = potency below about 15 µM; inconclusive = mostly about 16 µM to 33 µM;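 also: the screen sought inhibitors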
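Normal human glucocerebrosidase (0.2 nM final) was assayed with resorufin β-D-glucopyranoside (30 uM final) in 50mM citric acid/KH2PO4, 10mM sodium taurocholate, 0.01% tween-20, pH 5.9. Compounds were titrated; fluorescence (Ex 548, Em 600) read after 20 min at RT.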
Casp7 inh: qHTS Assay for Allosteric/Competitive Inhibitors of Caspase-7. P55210. Potency, µM (series often up to 57.5 µM), most hits filed as inhibitors. recombinant caspase-7, Ac-DEVD-AFC fluorescence rate. 75,000 compounds, 0.02% hits; active = well fitted inhibition curve with a large enough effect in the main read-out, with a control signal flat, not every such curve was filed as active; inconclusive = small, poorly fitted or top-dose-only effect, or a change in a side signal
Target sequence (P55210 24-198 limits assumed): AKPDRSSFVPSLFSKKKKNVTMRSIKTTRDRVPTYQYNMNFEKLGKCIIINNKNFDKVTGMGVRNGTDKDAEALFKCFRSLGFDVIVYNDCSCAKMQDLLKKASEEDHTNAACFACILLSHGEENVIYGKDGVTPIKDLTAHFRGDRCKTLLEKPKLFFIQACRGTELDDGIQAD
Target sequence (P55210 207-303 limits assumed): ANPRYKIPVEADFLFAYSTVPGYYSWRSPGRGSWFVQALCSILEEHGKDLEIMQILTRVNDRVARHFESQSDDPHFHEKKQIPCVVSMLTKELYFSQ
Hits are given with their value; - = inactive; ? = inconclusive; . = no result given; [ ] = remark or other dose. Unless noted, calls follow the shape of the dose curve; as a rule, active = well fitted curve in the direction sought with a large enough effect; inconclusive = small, poorly fitted or top-dose-only effect, or another doubt; inactive = no such curve, though single readings can be large; an effect the other way counts as inactive or inconclusive.

SMILES	TSHR agonist	HEK293 cAMP cs	Caspase-1 inhib	Bst PK mod	GBA mod	Casp7 inh
O=C(COC(=O)C1CCCCC1C(=O)N1CCc2ccccc21)NCc1ccco1 (stereo unspecified)	?	20µM	-	-	.	-
CC(C)(C)NC[C@H](O)c1cc(O)cc(O)c1	?	15.8µM	-	.	.	?
CC1(CC(=O)O)O[C@H]2CCCCC[C@H]2O1 (stereo partly specified) (tested in a mixture with another compound)	-[11.4 µM]	-[11.4 µM]	-[11.5 µM]	.	.	-[11.5 µM]
COc1ccccc1-c1cc(C(=O)Nc2cc(C)on2)no1	-[11.4 µM]	-	-	-	-	-
Cc1cc(C)c(C)c(S(=O)(=O)NCCC(=O)O)c1C	-	-	-	.	.	-
COc1ccc2[nH]cc(CCNc3nc(-c4cccnc4)nc4ccccc34)c2c1	4µM	-	-	.	.	-
O=C(Cc1cccs1)N(Cc1ccco1)C1(C(=O)NC2CCCC2)CCCCC1	?	0.126µM	-	-	-	-
N#Cc1nc(-c2ccc(OCc3ccc(Cl)cc3)cc2)oc1NCc1cccnc1	-	-	-	2.66	-	-
CCCc1cc(=O)n2[nH]c(C)nc2n1	-	-	-	-	-	-
C[N+](C)(C)[C@H](Cc1c[nH]c(=S)[nH]1)C(=O)O	-[11.4 µM]	-[11.4 µM]	-[11.5 µM]	.	.	-[11.5 µM]
CCCC(c1nnnn1Cc1ccc(OC)cc1)N1CCN(c2ccccc2OC)CC1 (stereo unspecified)	?	25.1µM	-	-	-	-
Cc1cnc(CNc2ccnc(-c3ccccc3CN(C)C)n2)cn1	-	-	-	.	.	-
COc1ccc(C(=O)/C=C/Nc2cc(C)on2)c(OC)c1	-	-	-	3.8	-	-
COc1ccc(NC(=O)c2cc3n(n2)C(C(F)(F)F)CC(c2ccco2)N3)cc1 (stereo unspecified)	-	-	-	-	-	-
COC(=O)[C@@]1(Cc2ccc(OC)cc2)[C@H]2c3cc(C(=O)N(C)C)n(Cc4cc(F)c(F)c(F)c4)c3C[C@H]2CN1C(=O)c1ccccc1	?	4µM	-	.	.	-
Cc1noc(C)c1-c1cncnc1NCc1cccnc1	-	-	-	.	.	-
CC(C)C12CC[C@@]3(CC[C@H]4[C@@](C)(CCC[C@]4(C)C(=O)O)[C@@H]3C1)[C@@H](CN)C2	-[11.4 µM]	-[11.4 µM]	-[11.5 µM]	.	.	-[11.5 µM]
COCCn1nnnc1C(c1ccccc1OC)N1CCN(c2ccccc2F)CC1 (stereo unspecified)	?	7.94µM	-	-	-	-
Cc1ccc(Nc2nc(N)nc(CN3CCN(c4ccccc4)CC3)n2)cc1Cl	-	-	-	-	4.2	-
CCOc1ccc(Nc2cc(C)nc(-n3nc(C)cc3C)n2)cc1	?	?	-	6.3	-	-
COc1ccc(NC(=O)CN(c2ccc(C)cc2)S(=O)(=O)c2c(C)nn(C)c2C)cc1OC	-	-	-	-	-	-
COC(=O)[C@H](Cc1ccccc1)NC(=O)[C@@H](C)CO	-[11.4 µM]	-[11.4 µM]	-[11.5 µM]	.	.	-[11.5 µM]
CCn1c(CCCc2nc3c([nH]2)c(=O)n(C)c(=O)n3C)nc2c1c(=O)n(C)c(=O)n2C	-[11.4 µM]	-[11.4 µM]	-[11.5 µM]	.	.	-[11.5 µM]
Cc1ccc(C(=O)NC(Cc2c[nH]c3ccccc23)C(=O)O)o1 (stereo unspecified)	-	-	-	.	.	-
c1ccc2nc(-c3nc4ccccc4o3)ccc2c1	-	-	-	1.5	?	-
SMILES	TSHR agonist	HEK293 cAMP cs	Caspase-1 inhib	Bst PK mod	GBA mod	Casp7 inh
Cc1ccc(OCc2nc(C#N)c(NCCCn3ccnc3)o2)cc1	-[11.4 µM]	-	-	-	.	-
O=S(=O)(c1ccccc1)n1nc(-c2ccccc2)nc1NCc1ccco1	?	?	-	-	-	-
N/N=C1/c2ccccc2N[C@H]1OC(=O)Nc1cccc(Cl)c1	-[11.4 µM]	-[11.4 µM]	-[11.5 µM]	.	.	-[11.5 µM]
CCOC(=O)c1[nH]c(COC(=O)C2CC(=O)N(Cc3ccccc3)C2)c(C(=O)OCC)c1C (stereo unspecified)	?	25µM	-	-	-	-
CCN(C(=O)c1ccnc(C(C)(C)C)c1)c1ccccc1	-	-	-	-	-	-
Cn1c(=O)c(-c2cccs2)nc2cnc(N3CCNCC3)nc21	-	-	.	.	.	?
OC[C@H](CCc1c[nH]c2ccccc12)c1c[nH]c2ccccc12	-[11.4 µM]	-[11.4 µM]	-[11.5 µM]	.	.	-[11.5 µM]
CC1(C)CC(=O)C2=C(C1)OC(N)=C(C#N)C2C#Cc1ccccc1 (stereo unspecified)	-	-	-	-	-	-
O=C(c1ccccc1)n1nc(-c2ccccc2)nc1NCc1ccco1	25µM	-	-	.	.	-
CCOC(=O)CC(=O)CSc1nc2c(sc(=S)n2-c2ccccc2)c(=O)[nH]1	-	-	-	-	-	-
CCCn1c(-c2ccc(F)cc2)nc2c(N3CCCN(Cc4ccccc4)CC3)nc(C)nc21	?	?	-	.	.	-
COc1cccc(Cn2c(=O)c(CCc3ccccc3)nc3cnc(OC)nc32)c1	?	16µM	-	.	.	-
C[C@@H]1C(=O)O[C@H]2[C@@H](O)[C@@]34[C@H]5C[C@H](C(C)(C)C)[C@@]36[C@H](OC(=O)[C@@H]6O)O[C@@]4(C(=O)O5)[C@@]12O	-	-	.	.	.	.
FC(F)(F)c1nc(SCc2ccc(Cl)cc2)n[nH]1	-[11.4 µM]	-[11.4 µM]	-[11.5 µM]	.	.	-[11.5 µM]
N#Cc1nc(-c2ccc(OCc3ccccc3)cc2)oc1NCCCn1ccnc1	-	-	-	4.28	?	-
CCn1c(SCC(=O)c2ccc(Cl)cc2)nnc1-c1ccoc1C	?	25.1µM	-	-	-	-
CC(C#N)Sc1ncnc2sc3c(c12)CCC3 (stereo unspecified)	?	25µM	-	.	-	-
Cc1ccc(-c2nc(CS(=O)(=O)CC(=O)N3CCc4ccccc4C3)c(C)o2)cc1	?	1.6µM	-	.	.	-
Cc1cc(C)c(C#N)c(SCC(=O)CC(=O)OC(C)C)n1	?	25µM	-	-	-	-
CN(C)Cc1ccccc1-c1nc(N(C)Cc2ccco2)c2ccccc2n1	?	13µM	-	.	.	-
COc1ccccc1OCCn1cc(C(=O)c2ccco2)c2ccccc21	?	25.1µM	-	-	?	-
COC(=O)[C@@]1(Cc2ccc(F)cc2)[C@H]2c3cc(C(=O)N(C)C)n(Cc4ccc(C(F)(F)F)nc4)c3C[C@H]2CN1C(=O)c1ccccc1	?	?	-	.	.	-
N=c1cc(C2(O)CCCCC2)n2c(nc3ccccc32)s1	-	-	-	1.1	-	-
